# Sfp inh: qHTS Assay for Inhibitors of Bacillus subtilis Sfp phosphopantetheinyl transferase (PPTase) | 4'-phosphopantetheinyl transferase ffp (Bacillus subtilis), Q9F4F7 | Biochemical Sfp PPTase activity, qHTS | Potency, µM, for the others: largest response in the series, negative = inhibition, most hits filed as inhibitors | 310,000 tested, 3.5% active | AID 1490, 2009;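 also: the enzyme is Sfp with the accession as filed and its product quenches rhodamine fluorescence; 0% = enzyme reaction without inhibitor and -100% = no enzyme wells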
#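 Sfp 15 nM + cpd, 15 min RT; start w/ rhodamine-CoA 5 uM, BHQ-2-YbbR 12.5 uM (final); 50 mM Hepes pH 7.6, 10 mM MgCl2, 0.01% NP-40, 0.01% BSA; read 525/598 nm at 0 and 30 min.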
# PLK1 PBD inh: qHTS for Inhibitors of PLK1-PDB (polo-like kinase 1 - polo-box domain): Primary Screen; Plk1 PBD binding of FITC phosphopeptide, fluorescence polarization; Potency, µM, for the others: max response, negative = inhibition, most hits filed as inhibitors; 360,000 tested, 2.8% active; also: series mostly up to about 57 µM; nearly all actives have a fitted effect of over 65% in size
# Target sequence (P53350 whole entry, looked up, the tested form may be a part): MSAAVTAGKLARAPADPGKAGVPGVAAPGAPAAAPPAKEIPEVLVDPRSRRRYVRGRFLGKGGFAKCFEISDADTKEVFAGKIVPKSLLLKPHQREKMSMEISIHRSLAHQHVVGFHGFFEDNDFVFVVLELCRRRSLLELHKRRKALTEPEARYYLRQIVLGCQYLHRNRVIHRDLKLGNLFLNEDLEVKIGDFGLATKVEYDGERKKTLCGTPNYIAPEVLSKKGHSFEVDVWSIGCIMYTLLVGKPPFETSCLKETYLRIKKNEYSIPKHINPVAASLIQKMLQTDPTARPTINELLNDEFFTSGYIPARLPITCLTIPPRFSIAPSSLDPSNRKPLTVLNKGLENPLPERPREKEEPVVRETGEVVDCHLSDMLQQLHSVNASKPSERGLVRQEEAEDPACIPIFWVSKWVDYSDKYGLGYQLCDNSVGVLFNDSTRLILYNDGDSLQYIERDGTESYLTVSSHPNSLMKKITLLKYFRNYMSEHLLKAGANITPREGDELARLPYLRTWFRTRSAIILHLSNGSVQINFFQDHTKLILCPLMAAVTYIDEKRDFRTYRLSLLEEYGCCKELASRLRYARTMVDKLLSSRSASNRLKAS
# ALDH1A1 inh: qHTS Assay for Inhibitors of Aldehyde Dehydrogenase 1 (ALDH1A1); Purified ALDH1A1, NADH fluorescence, propionaldehyde substrate; AID 1030, 2008; Potency, µM (top dose mostly 75.3 µM), for inactives: at the top dose activity, negative = inhibition, actives largely listed as inhibitors; 220,000 tested, 7.3% active; Aldehyde dehydrogenase 1A1 (Homo sapiens), P00352; active = well fitted inhibition curve with a large enough effect, not every such curve was filed as active; inconclusive = small, poorly fitted or top-dose-only effect, or another doubt; inactive = no such curve, though single readings can be large or run the other way;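 also: plate controls were no enzyme wells and a reference inhibitor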
# RORgamma inh: qHTS for inhibitors of ROR gamma transcriptional activity | Drosophila S2 Gal4-RORgamma UAS-luciferase reporter, 20 h | 310,000 tested, 5.4% active | Potency, µM (highest dose often 53.6 µM), for inactives: top-dose activity change, negative = inhibition, actives largely listed as inhibitors | Nuclear receptor ROR-gamma (Mus musculus), P51450; also: nearly all actives have a fitted effect of over 60% in size
#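 Stably transfected Drosophila Schneider cells are the test system, with ROR gamma fused to Gal4 and luciferase under UAS control; luminescence is read after 20 hr of 700 uM copper sulfate induction at ambient temperature.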
# VP16 counter: VP16 counterscreen qHTS for inhibitors of ROR gamma transcriptional activity | Drosophila S2 Gal4-VP16 UAS-luciferase, luminescence, 20 h | Potency, µM (top dose mostly 53.6 µM), without a hit: at the top dose activity, negative = inhibition, most hits filed as inhibitors | 310,000 tested, 3.5% active | AID 2546, 2010;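 also: Gal4-VP16 expression switched on by copper sulfate through the metallothionein promoter; nearly all actives have a fitted effect of over 50% in size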
# * hit, by the source's call; ? = inconclusive; . = not tested or not shown; ! = repeats disagree; [ ] = remark or other dose. In the library only some 12% were active in any assay of this set; here they are far more common. Unless noted, calls follow the shape of the dose curve; as a rule, active = well fitted curve in the direction sought with a large enough effect; inconclusive = small, poorly fitted or top-dose-only effect, or another doubt; inactive = no such curve, though single readings can be large; an effect the other way counts as inactive or inconclusive. Unless noted, % is scaled to controls: 0 for no effect and ±100 for the full control effect; potency is read from the fitted curve at half-maximal effect.
SMILES,Sfp inh,PLK1 PBD inh,ALDH1A1 inh,RORgamma inh,VP16 counter
O=C(NNc1nc2c(F)cc(F)cc2s1)C1=COCCO1,-1%,-5%,13%,8.9µM*,-27%
O=C(OCC(=O)c1ccc(Cl)cc1Cl)c1ccc2c(c1)C(=O)N(c1cccc3ncccc13)C2=O,?,-3%,?,?,-24%
COc1cc2c(cc1OC)CN(C(=O)CSc1nc3[nH]ncc3c(=O)n1-c1ccccc1)CC2,12%,-8%,28µM*,18%,7%
CCOC(=O)CN1C(=O)C(O)(c2c(C)[nH]c3ccccc23)c2ccccc21 (stereo not drawn),-2%,-2%,0.28µM*,5%,4%
CCOc1ccc(C(=O)NC(=S)Nc2cccnc2)cc1[N+](=O)[O-],-25%,6µM*,-2%,14µM*,-7%
CCCOc1ccc2c(c1)C(=NN=C(N)N)c1cc(OCCC)ccc1-2,?,-13%,.,14µM*,-23%
CC(=O)Nc1cc(-c2ccccc2CN(C)C)cn2c(-c3ccc(C(C)=O)cc3)cnc12,.,-3%,.,.,.
CC(=O)N1c2ccc(S(=O)(=O)NCCC(=O)NCc3ccc(N(C)C)cc3)cc2CC1C (stereo not drawn),7%,11µM*,.,9%,-3%
Cc1ccc2nc(NCCN)c3ncc(C)n3c2c1,-1%,.,.,-26%,?
C/C(=N/NC(=O)c1ccc2c(c1)OCO2)c1ccc(Br)s1,0%,-2%,7%,2.8µM*,?
CCn1c(O)c(N=NC(=S)NCC2CCCO2)c2ccccc21 (stereo not drawn),4%,-3%,0.5µM*,0.28µM*,1.8µM*
CC1=NN(c2nc(-c3ccc(C)cc3)cs2)C(=O)C1N=Nc1ccccc1O (stereo not drawn),?,-23%,?,3%,3%
Cc1cc(C(=O)CN2CCC(C)CC2)c(C)n1-c1ccccc1F,2%,-10%,-12%,5.6µM*,4.5µM*
C[C@@H](c1ccccc1)N1C(=O)[C@H]2[C@H]3[C@H](O)[C@H](O)C/C(=N/NC(=O)OCc4ccccc4)[C@H]3CC[C@@H]2C1=O,-9%,.,2%[13.5 µM],17%[10 µM],1%[10 µM]
O=C(CCl)N1N=C(c2cccs2)CC1c1ccco1 (stereo not drawn),0%,-18%,0.45µM*,11µM*,?
COc1ccc(Oc2ncc3nc(CCc4ccccc4)c(=O)n(C4CC4)c3n2)cc1,-8%,.,?,-4%,9%
CC(=O)Nc1c(I)cc(I)c(C(=O)O)c1I,12%,.,8%,-11%,3%
CCn1cc(CNc2nc3nonc3nc2N2CCCCC2)cn1,6%,-8%,-11%,7.1µM*,?
[O-]/[N+](=C\c1ccc(OC(F)F)cc1)c1ccccc1,-27%,-11%,7.9µM*,-1%,-6%
COCCn1c(=O)c(-c2ccc(F)cc2)nc2cnc(OCc3ccccc3)nc21,-10%,.,?,29%,-15%
COc1ccccc1C(=O)NC(=O)CSc1ccc(C)c(C)c1,.,-7%,.,.,.
CCCc1ccc(-c2ccc(F)c(N)c2)nc1,14%,-3%,-3%,4.5µM*,?
COc1ccc(N2CCN(C(=O)CSc3ccccc3)CC2)cc1,-4%,-10%,?,8%,16%
Cc1onc(-c2c(Cl)cccc2Cl)c1C(=O)NNc1ccccc1,-2%,-21%,22µM*,4%,-14%
O=C(Nc1c(-c2ccc(Cl)cc2)[nH][nH]c1=O)c1ccccc1Cl,.,-14%,.,.,.
SMILES,Sfp inh,PLK1 PBD inh,ALDH1A1 inh,RORgamma inh,VP16 counter
O=C(NCc1ccco1)c1cnccn1,40µM*,-14%,28µM*,-5%,11%
COc1ccc(/C=N/N=C/c2ccc(OC)c(OC)c2)cc1OC,8%,-8%,0%,-11%,-10%
CC(NC(=O)CSC(=S)N(C)C)C12CC3CC(CC(C3)C1)C2 (stereo not drawn),-1%,-7%,13µM*,-48%,-1%
CN1CCN(CC(=O)Nc2ccc(S(=O)(=O)N(C)C)cc2)CC1,56µM*,1%,.,6%,-5%
COc1ccccc1C1NC(=O)NC(C)=C1C(=O)OC1CCC(C)CC1 (stereo not drawn),5%,-9%,.,.,.
CCCCOCCCNC(=O)c1ccc2c(c1)OCO2,-9%,-1%,-1%,8%,0%
CCCC(C)(C)C(=O)N1CCC1(C)C(=O)NS(=O)(=O)c1ccc(Br)cc1 (stereo not drawn),.,-14%,.,.,.
CCS(=O)(=O)N1CCN(C(=O)c2ccc3nc(C)c(N(C)C(=O)CCc4ccccc4)n3c2)CC1,.,1%,.,.,.
OC(c1ccccc1)c1ncc(-c2cccc(F)c2)[nH]1 (stereo not drawn),.,0%,.,.,.
CC(=O)Nc1ccc(NS(=O)(=O)c2c(Cl)cccc2Cl)cc1,79µM*,27µM*,.,-2%,1%
O=[N+]([O-])c1ccc(/C=N/NS(=O)(=O)c2ccc(Cl)cc2)o1,-14%,?,7.9µM*,-15%,?
c1ccc(NCc2nc3ccccc3n2CCOc2ccccc2)cc1,2%,0%,-6%,13µM*,?
CCc1nc(N)c(C#N)c(-c2ccco2)c1C,12%,-8%,?,14%,0%
Cc1cccc(N=C2Sc3nc4c(C)c(C)ccc4cc3CN2CCN2CCOCC2)c1,?,-4%,-11%,24%,-5%
CN1CCc2c(sc(NC(=O)c3cc4cc([N+](=O)[O-])ccc4s3)c2C(N)=O)C1,-8%,.,0%,5.6µM*,3.2µM*
CN1/C(=C/C(=S)NC(=O)C2CCC2)C(C)(C)c2ccccc21,?,-16%,?,6.3µM*,13µM*
COc1ccccc1C(=O)NNC(=O)c1ccccc1[N+](=O)[O-],1%,-6%,12%,-19%,16%
COC(=O)c1ccc(NC(=O)CSc2nnnn2C2CCCCC2)cc1,-19%,-10%,-2%,23%,-6%
C=C1C(=O)[C@]23C[C@H]1CC[C@H]2[C@]1(C)[C@@H](O)CC[C@@](C)(C(=O)O)[C@H]1C[C@@H]3O,.,-22%,.,.,.
CCOc1ccc(C(=O)Nc2ccccc2C(=O)O)cc1,21%,27µM*,-4%,6.3µM*,?
COc1cccc([C@@H]2Oc3ccc(OC)cc3C(=O)[C@H]2OC(=O)Nc2ccc(OC(F)F)cc2)c1,-7%,.,1%,1%,-6%
CC(=O)NNC(=O)c1[nH]c2ccc(Br)cc2c1-c1ccccc1,4%,-4%,.,1%,1%
O=C(NCc1ccccc1)c1ccc(-c2ccccc2C(F)(F)F)o1,6%,-5%,25µM*!,?,?
